In assay [1] the target is Fibroblast growth factor receptor 4 (Homo sapiens) (UniProt P22455). Particulars: at 1 µM.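 Note: reported figure is the averaged percent inhibition of FGFR4, from the GSK PKIS kinase screening panel.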
Assay [2] addresses Tyrosine-protein kinase Fgr (Homo sapiens) (UniProt P09769). Particulars: at 0.1 µM.
Assay [3] has the same target. As to conditions: at 1 µM.
The target of assay [4] is Vascular endothelial growth factor receptor 1 (Homo sapiens) (UniProt P17948). Particulars: at 0.1 µM.
Vascular endothelial growth factor receptor 1 (Homo sapiens), sequence (P17948 whole entry): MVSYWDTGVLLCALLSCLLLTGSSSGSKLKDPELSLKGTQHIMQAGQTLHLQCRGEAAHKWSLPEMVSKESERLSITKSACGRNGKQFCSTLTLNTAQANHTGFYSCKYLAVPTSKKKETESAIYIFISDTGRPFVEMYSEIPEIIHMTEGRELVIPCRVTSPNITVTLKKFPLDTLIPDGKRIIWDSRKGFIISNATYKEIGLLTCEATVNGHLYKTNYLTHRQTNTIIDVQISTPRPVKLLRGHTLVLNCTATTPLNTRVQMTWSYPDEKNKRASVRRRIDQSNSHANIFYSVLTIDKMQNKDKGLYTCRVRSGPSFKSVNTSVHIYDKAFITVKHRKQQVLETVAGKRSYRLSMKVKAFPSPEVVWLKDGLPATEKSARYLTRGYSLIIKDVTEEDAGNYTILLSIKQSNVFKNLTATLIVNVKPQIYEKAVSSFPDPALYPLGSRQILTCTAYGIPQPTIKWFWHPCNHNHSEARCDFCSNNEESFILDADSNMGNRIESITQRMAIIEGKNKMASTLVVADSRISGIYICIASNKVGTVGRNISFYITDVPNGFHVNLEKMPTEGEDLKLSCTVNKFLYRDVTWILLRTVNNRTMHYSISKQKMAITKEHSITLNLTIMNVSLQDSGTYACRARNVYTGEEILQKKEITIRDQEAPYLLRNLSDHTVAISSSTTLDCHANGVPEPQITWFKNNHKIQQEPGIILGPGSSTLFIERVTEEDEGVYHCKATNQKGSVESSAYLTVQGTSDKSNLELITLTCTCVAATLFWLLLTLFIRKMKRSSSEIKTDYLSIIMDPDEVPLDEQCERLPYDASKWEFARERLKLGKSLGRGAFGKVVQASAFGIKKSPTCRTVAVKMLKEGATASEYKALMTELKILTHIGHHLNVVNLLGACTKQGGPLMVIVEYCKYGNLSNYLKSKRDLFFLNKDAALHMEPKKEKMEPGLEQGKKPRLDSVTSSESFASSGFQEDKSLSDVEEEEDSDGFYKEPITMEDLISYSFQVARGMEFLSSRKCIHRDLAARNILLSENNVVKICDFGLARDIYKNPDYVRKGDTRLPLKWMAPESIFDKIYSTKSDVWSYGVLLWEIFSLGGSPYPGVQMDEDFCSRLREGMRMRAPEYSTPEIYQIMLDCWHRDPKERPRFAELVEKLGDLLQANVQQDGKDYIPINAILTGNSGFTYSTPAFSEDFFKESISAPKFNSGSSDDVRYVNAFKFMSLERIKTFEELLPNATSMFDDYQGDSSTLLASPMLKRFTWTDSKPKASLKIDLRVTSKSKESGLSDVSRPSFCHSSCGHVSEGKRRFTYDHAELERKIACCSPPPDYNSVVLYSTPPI
Assay [5] shares this target. Particulars: at 1 µM.
The target in assay [6] is Receptor-type tyrosine-protein kinase FLT3 (Homo sapiens) (UniProt P36888). Particulars: at 0.1 µM.
For assay [7] the target is unchanged. As to conditions: at 1 µM.
The test system of assay [8] is T1, Receptor-type tyrosine-protein kinase FLT3 (Homo sapiens), P36888 [D835Y].
T1 sequence (whole entry): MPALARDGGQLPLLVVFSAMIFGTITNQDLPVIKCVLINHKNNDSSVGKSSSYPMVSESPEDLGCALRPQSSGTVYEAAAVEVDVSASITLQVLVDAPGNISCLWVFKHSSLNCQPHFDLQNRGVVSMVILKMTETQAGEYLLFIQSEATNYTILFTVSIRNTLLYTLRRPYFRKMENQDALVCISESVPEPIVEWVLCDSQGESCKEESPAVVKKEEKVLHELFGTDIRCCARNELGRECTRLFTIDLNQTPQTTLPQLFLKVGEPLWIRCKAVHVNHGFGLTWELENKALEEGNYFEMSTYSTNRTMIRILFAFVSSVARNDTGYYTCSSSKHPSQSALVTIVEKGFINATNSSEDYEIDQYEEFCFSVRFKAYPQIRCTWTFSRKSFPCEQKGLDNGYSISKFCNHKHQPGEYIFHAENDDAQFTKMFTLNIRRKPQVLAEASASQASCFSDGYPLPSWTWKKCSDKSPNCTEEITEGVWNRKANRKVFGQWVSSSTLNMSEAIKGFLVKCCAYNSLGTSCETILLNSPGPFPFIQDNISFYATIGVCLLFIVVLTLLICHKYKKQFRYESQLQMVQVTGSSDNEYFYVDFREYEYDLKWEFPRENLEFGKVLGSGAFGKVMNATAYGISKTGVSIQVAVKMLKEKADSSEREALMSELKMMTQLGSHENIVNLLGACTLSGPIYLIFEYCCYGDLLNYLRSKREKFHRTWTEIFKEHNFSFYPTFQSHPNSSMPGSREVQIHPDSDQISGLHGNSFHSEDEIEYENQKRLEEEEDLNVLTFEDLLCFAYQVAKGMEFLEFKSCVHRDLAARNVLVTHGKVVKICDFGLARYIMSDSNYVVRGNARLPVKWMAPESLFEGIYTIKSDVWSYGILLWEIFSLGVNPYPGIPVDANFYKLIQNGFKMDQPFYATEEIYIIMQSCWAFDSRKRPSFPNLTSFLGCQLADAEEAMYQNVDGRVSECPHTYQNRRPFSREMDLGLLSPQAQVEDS
As to conditions: at 0.1 µM.

The target of assay [9] is Non-receptor tyrosine-protein kinase TYK2 (Homo sapiens) (UniProt P29597). As to conditions: at 1 µM.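 Note: values are mean percent inhibition of TYK2 kinase.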
Non-receptor tyrosine-protein kinase TYK2 (Homo sapiens), sequence (P29597 whole entry): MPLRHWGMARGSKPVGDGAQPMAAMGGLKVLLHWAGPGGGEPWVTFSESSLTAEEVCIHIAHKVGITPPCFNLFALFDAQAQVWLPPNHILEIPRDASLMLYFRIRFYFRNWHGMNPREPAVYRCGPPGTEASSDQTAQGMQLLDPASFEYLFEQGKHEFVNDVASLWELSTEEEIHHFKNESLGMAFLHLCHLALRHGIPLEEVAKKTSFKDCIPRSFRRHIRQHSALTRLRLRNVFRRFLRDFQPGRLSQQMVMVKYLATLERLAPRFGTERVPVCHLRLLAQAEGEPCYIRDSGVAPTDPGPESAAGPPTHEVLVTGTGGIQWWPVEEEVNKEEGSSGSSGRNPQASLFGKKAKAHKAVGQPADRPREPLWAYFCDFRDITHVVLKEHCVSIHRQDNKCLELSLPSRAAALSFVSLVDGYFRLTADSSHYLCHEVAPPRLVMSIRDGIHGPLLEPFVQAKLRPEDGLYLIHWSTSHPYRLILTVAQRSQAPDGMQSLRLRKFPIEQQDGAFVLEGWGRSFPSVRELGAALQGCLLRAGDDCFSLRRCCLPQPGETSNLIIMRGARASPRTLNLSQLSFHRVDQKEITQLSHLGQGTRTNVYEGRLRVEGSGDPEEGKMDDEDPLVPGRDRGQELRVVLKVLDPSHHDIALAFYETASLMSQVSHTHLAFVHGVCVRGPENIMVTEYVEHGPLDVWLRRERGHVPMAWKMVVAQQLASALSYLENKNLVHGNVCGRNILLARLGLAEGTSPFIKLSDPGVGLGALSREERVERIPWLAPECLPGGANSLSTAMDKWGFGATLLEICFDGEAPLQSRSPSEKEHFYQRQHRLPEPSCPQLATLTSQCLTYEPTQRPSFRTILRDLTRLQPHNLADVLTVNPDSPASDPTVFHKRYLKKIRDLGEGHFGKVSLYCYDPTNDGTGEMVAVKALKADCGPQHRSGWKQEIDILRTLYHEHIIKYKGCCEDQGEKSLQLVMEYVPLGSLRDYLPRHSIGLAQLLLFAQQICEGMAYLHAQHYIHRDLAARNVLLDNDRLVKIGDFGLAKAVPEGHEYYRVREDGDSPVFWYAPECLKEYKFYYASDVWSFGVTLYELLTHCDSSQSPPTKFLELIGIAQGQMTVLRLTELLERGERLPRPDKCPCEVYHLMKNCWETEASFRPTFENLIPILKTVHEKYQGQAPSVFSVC
Assay [10] deals with T2, Tyrosine-protein kinase receptor TYRO3 (Homo sapiens) (UniProt Q06418).
T2 sequence (whole entry): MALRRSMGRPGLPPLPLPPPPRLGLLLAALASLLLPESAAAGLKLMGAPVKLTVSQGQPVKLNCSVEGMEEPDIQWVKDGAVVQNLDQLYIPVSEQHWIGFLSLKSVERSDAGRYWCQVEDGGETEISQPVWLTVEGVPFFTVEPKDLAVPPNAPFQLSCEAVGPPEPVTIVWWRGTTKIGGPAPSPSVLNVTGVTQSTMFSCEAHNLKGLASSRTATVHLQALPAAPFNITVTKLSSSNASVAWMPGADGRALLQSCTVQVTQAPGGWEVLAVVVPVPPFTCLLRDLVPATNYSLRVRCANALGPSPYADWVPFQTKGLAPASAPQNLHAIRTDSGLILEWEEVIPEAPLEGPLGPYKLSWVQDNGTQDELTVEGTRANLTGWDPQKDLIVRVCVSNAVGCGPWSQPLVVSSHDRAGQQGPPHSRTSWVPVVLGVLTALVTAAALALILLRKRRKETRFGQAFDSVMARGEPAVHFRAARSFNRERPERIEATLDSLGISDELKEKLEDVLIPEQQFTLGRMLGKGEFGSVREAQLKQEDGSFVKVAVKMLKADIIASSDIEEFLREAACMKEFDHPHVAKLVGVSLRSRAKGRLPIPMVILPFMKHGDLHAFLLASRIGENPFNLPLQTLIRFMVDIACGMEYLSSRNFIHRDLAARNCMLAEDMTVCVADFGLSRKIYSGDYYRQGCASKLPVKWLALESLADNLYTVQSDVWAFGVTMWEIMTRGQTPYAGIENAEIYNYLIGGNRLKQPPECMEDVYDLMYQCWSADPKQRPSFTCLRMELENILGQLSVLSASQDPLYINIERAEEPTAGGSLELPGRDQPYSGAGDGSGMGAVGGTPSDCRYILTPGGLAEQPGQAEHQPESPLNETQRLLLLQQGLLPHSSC
Particulars: at 0.1 µM.

Assay [11] concerns the target T2, Tyrosine-protein kinase receptor TYRO3 (Homo sapiens). Particulars: at 1 µM.
Assay [12] addresses Tyrosine-protein kinase Yes (Homo sapiens) (UniProt P07947). Particulars: at 0.1 µM.
Assay [13] shares this target. Particulars: at 1 µM.
In assay [14] the target is T3, Tyrosine-protein kinase ZAP-70 (Homo sapiens) (UniProt P43403).
T3 sequence (whole entry): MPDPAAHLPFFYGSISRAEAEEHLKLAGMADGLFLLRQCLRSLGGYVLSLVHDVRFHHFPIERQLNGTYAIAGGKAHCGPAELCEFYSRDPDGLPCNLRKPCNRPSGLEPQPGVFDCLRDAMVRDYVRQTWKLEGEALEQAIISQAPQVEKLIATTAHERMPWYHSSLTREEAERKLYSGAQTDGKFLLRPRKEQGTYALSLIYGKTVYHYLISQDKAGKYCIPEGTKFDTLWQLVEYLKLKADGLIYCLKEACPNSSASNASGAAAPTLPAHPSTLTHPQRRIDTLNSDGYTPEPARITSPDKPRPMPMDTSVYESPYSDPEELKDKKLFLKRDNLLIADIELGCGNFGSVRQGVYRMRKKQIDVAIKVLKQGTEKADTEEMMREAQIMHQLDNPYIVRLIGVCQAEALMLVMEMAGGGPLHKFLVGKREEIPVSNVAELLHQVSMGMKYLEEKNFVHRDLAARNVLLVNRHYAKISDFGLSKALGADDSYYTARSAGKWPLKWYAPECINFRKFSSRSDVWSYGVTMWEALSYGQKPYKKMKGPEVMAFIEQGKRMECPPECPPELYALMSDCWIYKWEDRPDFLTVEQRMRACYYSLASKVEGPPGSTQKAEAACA
Particulars: at 0.1 µM.

The target of assay [15] is T3, Tyrosine-protein kinase ZAP-70 (Homo sapiens). As to conditions: at 1 µM.
The target of assay [16] is Serine/threonine-protein kinase B-raf (Homo sapiens) (UniProt P15056). Particulars: at 0.1 µM.
Serine/threonine-protein kinase B-raf (Homo sapiens), sequence (P15056 whole entry): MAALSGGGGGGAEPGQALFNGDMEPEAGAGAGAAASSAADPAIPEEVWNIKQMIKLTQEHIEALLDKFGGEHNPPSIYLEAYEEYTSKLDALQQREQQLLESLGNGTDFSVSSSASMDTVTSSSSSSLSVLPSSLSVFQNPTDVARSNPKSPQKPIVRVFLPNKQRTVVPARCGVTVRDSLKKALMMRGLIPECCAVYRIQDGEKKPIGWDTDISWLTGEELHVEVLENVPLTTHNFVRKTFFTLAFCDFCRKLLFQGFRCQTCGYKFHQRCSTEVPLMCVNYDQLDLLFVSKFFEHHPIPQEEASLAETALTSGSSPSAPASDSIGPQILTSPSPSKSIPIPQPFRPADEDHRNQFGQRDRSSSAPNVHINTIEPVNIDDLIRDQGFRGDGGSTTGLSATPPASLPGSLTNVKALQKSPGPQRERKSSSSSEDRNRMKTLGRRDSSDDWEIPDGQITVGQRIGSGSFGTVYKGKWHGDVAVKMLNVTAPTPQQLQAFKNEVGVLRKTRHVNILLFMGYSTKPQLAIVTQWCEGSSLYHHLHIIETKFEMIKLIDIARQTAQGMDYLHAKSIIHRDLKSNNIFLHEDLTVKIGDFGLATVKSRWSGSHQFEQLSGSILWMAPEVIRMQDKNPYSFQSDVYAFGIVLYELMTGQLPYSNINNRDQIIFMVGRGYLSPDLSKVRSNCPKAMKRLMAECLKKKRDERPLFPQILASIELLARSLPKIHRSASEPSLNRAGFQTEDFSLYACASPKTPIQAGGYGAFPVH
Assay [17] has the same target. As to conditions: at 1 µM.
Assay [18] deals with Serine/threonine-protein kinase B-raf (Homo sapiens), P15056 [V600E]. Particulars: at 0.1 µM.
Serine/threonine-protein kinase B-raf (Homo sapiens), P15056 [V600E], sequence (P15056 whole entry V600E): as the sequence (P15056 whole entry) above, with V600E counted along it
Assay [19] shares this test system. Particulars: at 1 µM.
The target in assay [20] is RAF proto-oncogene serine/threonine-protein kinase (Homo sapiens) (UniProt P04049). Particulars: at 0.1 µM.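 Note: values are mean CRAF kinase inhibition from profiling of the GSK Published Kinase Inhibitor Set.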
RAF proto-oncogene serine/threonine-protein kinase (Homo sapiens), sequence (P04049 whole entry): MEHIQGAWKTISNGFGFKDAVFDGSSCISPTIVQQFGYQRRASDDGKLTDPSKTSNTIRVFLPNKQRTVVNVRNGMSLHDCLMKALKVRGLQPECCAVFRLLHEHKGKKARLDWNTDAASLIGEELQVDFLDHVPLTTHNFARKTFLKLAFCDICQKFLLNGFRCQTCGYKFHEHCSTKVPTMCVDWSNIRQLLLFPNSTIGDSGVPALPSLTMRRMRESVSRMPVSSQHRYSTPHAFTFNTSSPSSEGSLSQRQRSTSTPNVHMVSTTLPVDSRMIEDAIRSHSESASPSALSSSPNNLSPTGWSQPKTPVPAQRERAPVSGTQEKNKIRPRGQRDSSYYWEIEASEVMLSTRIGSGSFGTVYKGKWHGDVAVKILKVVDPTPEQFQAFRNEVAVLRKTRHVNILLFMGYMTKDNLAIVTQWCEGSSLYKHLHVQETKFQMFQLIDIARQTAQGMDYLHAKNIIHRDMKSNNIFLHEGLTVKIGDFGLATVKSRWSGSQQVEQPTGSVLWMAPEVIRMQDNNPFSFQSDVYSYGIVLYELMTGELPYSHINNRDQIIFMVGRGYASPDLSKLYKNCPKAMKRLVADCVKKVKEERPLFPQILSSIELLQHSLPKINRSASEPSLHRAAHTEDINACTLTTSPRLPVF

Tyrosine-protein kinase Yes (Homo sapiens), sequence (P07947 2-543 limits assumed): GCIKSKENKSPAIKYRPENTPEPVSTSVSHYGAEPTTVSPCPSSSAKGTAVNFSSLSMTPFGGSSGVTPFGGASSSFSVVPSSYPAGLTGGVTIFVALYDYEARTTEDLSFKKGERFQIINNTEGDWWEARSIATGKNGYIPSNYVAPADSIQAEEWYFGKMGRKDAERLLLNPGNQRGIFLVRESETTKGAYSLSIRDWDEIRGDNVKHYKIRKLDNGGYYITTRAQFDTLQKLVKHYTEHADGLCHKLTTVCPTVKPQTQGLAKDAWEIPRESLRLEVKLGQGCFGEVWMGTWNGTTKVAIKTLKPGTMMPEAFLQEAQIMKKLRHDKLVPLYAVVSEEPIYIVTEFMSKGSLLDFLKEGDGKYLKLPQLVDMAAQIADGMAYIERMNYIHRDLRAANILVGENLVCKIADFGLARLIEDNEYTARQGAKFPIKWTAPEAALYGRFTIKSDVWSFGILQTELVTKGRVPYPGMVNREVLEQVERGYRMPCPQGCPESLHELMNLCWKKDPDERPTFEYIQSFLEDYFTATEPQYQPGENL
Tyrosine-protein kinase Fgr (Homo sapiens), sequence (P09769 2-529 limits assumed): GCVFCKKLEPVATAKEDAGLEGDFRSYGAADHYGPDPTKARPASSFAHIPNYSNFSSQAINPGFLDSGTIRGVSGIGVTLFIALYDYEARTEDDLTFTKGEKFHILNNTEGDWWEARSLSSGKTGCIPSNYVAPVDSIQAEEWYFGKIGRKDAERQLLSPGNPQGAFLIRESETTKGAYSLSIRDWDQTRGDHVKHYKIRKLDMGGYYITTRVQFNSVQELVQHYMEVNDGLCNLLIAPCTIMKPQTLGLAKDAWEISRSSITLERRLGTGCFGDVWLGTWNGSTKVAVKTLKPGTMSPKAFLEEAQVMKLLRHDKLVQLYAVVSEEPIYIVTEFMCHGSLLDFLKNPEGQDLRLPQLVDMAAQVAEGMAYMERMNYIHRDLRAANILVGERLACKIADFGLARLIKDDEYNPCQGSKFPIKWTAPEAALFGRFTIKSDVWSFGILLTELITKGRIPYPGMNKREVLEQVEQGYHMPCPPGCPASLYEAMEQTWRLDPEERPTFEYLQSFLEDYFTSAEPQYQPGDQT

A word on the inhibition: it is the drop in the measured response relative to a control, in per cent. `O=C(Nc1n[nH]c2cc(-c3cc(F)ccc3F)ccc12)C1CC1`: the inhibition in [1] was 0.78%; in [2], 3.33%; in assay [3] it was 7.71%; in assay [4], 0.6%; in assay [5], 1.91%; in [6], 1.12%. Besides, the inhibition in assay [7] was 4.67%; in [8], -5.43%; in assay [9] it was -2.35%; in assay [10] it was 3.8%; in [11], 11.7%; in assay [12] it was 2.25%. Moreover, the inhibition was 8.92% in assay [13]; 0.04% in assay [14]; -0.4% in [15]; 5.1% in assay [16]; 7.61% in [17]; 5.62% in [18]. The results for the inhibition in assay [19] and in assay [20] were 6.3% and -1.79%, respectively.
Regarding `N#Cc1ccc(Oc2nccc(-c3c(-c4ccc(F)cc4)ncn3C3CCNCC3)n2)cc1`, the inhibition is -0.84% in assay [1]; 3.69% in assay [2]; 6.62% in [3]; -0.44% in [4]; -0.67% in [5]; -0.97% in assay [6]. The inhibition is 3.98% in assay [7]; -7.02% in assay [8]; -0.38% in assay [9]; 2.69% in assay [10]; 3.55% in assay [11]; 3.38% in [12]. Moreover, the inhibition was 3.87% in assay [13]; -0.57% in [14]; 1.9% in assay [15]; 6.93% in assay [16]; 6.24% in assay [17]; 4.98% in [18]. For the same molecule, the inhibition in assay [19] was 4.44%; in assay [20], -1.66%.
In the case of `COc1cc(Nc2ncc(-c3ccccc3)o2)cc(OC)c1OC`, the inhibition in assay [1] is 1.36%; in assay [2], 3.9%; in assay [3], 29.4%; in assay [4] it was 8.63%; in assay [6], 61.7%; in assay [7], 90.8%. Besides, the inhibition in [8] is 14.2%; in assay [9] it was 6.55%; in assay [10], -1.23%; in assay [11], 1.3%; in [12], 11.5%; in assay [13], 46.6%. The inhibition in assay [14] was -2.95%; in assay [15] it was 0.62%; in assay [16], -1.68%; in assay [17] it was -1.94%; in assay [18], -1.66%; in assay [19], -1.09%. Further, the inhibition in assay [20] is -3.29%.
As to `CCC(=O)Nc1ccc(C)c(-c2ccc(C(=O)NCC3CC3)cc2)c1`, the inhibition in assay [1] was found to be 1%; in assay [2], 1.7%; in [3] it was 4.31%; in assay [4], 0.67%; in assay [5], 4.22%; in [6], 3.07%. Moreover, the inhibition in [7] is 3.74%; in [9] it was -0.87%; in assay [10] it was 2.6%; in assay [11] it was 2.68%; in assay [12], 3.12%; in [13], 4.01%. Besides, the inhibition is -4.93% in [14]; 1.46% in assay [15]; 4.61% in [16]; 4.76% in assay [17]; 3.97% in assay [18]; 4.63% in assay [19]. In addition, in assay [20], the inhibition is 2.89%.
On to `Cc1ccc(NC(=O)c2ccoc2)cc1-c1ccc(C(=O)NCC2CC2)cc1`, for which the inhibition worked out at 1.63% in [1]; 2.23% in [2]; 3.07% in [3]; 1.47% in assay [4]; 8.07% in assay [5]; 0.8% in [6]. Also, the inhibition is 0.9% in [7]; -5.38% in assay [8]; -0.16% in assay [9]; 0.97% in assay [10]; 3.21% in assay [11]; 3.34% in [12]. The inhibition in assay [13] was 1.5%; in [14] it was -0.49%; in assay [15], 1.63%; in assay [16] it was 3.14%; in assay [17], 2.28%; in assay [18], 2.97%. In addition, the inhibition in assay [19] was 1.81%; in [20] it was 0.61%.
For the molecule `C[C@@H](Oc1cc(-n2cnc3ccc(OC4CCN(C)CC4)cc32)sc1C(N)=O)c1ccccc1Cl`, the inhibition in assay [1] was -1.19%; in [2], 3.65%; in assay [3] it was 4.89%; in assay [4], 1.54%; in assay [5], 3.12%; in assay [6], 3.07%. Further, the inhibition in [7] is 14.4%; in assay [8], 1.72%; in [9], -7.54%; in assay [10], 2.39%; in assay [11], 4.84%; in assay [12] it was -0.81%. Moreover, the inhibition is 3.04% in assay [13]; -2.84% in assay [14]; -1.32% in assay [15]; 5.72% in assay [16]; 7.68% in assay [17]; 4.5% in assay [18]. The inhibition in [19] is 3.24%; in [20] it was 2.09%.
`COC(=O)Nc1nc2ccc(Sc3ccc(NC(=O)Nc4cc(C(F)(F)F)ccc4F)cc3)cc2[nH]1`: the inhibition in assay [1] was -0.24%; in assay [2] it was 1.66%; in [3], 3.71%; in assay [4], 4.5%; in assay [5] it was 37.7%; in [6] it was 4.87%. Besides, the inhibition in assay [7] was 32.6%; in [9], 0.01%; in [10] it was 1.03%; in assay [11] it was 21.9%; in [12], -0.49%; in assay [13], 5.58%. For the same molecule, the inhibition in assay [14] was 3.14%; in assay [15] it was -0.65%; in assay [16], 1.01%; in assay [17], 14.8%; in [18], -0.53%; in assay [19], 17.5%. Moreover, the inhibition in assay [20] was -1.08%.
Turning to `CN1CCN(CCCNc2nc3ccc(Oc4ccc(NC(=O)Nc5cc(C(F)(F)F)ccc5F)cc4)cc3[nH]2)CC1`, the inhibition in assay [1] was -0.18%; in assay [2], 1.31%; in assay [3], 8.15%; in [4] it was 12.7%; in assay [5], 40.7%; in [6] it was 15%. The inhibition in [7] is 61.2%; in assay [8] it was -5.77%; in [9], 0.88%; in assay [10] it was 1.94%; in [11], 19.1%; in assay [12] it was -0.61%. Besides, the inhibition in assay [13] is -1.74%; in assay [14], -0.98%; in [15], 2.82%; in assay [16], 2.28%; in assay [17], 13.7%; in assay [18], 2.94%. Moreover, the inhibition was 16.6% in assay [19] and 2.41% in assay [20].

The record behind these values is ChEMBL document CHEMBL1961873, “Compounds: GSK PKIS; Assays: Nanosyn kinase panel” (2012).
